Columns and labels:
[1] = molecular target: Sphingosine kinase 1 (Homo sapiens) (UniProt Q9NYA1); conditions: at 1 µM;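 further: mean SPHK1 inhibition value reported from the GSK PKIS kinase panel screen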
[2] = molecular target: T1, Sphingosine kinase 2 (Homo sapiens) (UniProt Q9NRA0); conditions: at 0.1 µM
T1 sequence (whole entry): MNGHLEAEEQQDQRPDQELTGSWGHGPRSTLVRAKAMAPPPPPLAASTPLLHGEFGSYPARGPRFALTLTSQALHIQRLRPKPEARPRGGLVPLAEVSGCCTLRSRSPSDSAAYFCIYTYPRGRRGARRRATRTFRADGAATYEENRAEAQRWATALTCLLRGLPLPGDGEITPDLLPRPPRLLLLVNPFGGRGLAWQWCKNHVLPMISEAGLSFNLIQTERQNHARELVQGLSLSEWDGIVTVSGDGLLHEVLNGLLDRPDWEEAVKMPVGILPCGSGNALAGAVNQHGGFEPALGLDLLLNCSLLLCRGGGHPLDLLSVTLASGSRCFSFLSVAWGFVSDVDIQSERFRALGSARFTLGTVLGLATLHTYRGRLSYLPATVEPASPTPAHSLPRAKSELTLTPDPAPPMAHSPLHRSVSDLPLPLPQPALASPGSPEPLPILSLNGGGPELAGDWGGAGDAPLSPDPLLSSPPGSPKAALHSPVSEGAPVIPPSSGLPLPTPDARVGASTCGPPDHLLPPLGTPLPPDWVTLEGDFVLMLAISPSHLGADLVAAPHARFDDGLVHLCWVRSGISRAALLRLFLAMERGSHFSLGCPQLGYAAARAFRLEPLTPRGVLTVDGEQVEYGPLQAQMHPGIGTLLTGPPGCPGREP

[3] = molecular target: T1, Sphingosine kinase 2 (Homo sapiens); conditions: at 1 µM
[4] = molecular target: Casein kinase II subunit alpha (Homo sapiens) (UniProt P68400); conditions: at 0.1 µM
Sequence of Casein kinase II subunit alpha (Homo sapiens) (P68400 whole entry, looked up): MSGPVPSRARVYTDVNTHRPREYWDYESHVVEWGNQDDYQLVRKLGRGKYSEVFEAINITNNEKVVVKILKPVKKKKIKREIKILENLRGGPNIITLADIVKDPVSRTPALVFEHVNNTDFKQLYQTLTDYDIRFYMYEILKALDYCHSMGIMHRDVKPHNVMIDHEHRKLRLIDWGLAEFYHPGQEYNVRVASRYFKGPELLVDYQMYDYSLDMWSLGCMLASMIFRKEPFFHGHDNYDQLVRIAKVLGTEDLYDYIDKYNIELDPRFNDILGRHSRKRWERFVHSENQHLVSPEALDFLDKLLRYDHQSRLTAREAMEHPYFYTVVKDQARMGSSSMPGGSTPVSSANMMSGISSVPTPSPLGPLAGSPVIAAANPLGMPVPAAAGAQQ

[5] = molecular target: Casein kinase II subunit alpha (Homo sapiens) (UniProt P68400); conditions: at 1 µM
[6] = molecular target: T2, Inhibitor of nuclear factor kappa-B kinase subunit alpha (Homo sapiens) (UniProt O15111); conditions: at 0.1 µM
T2 sequence (whole entry): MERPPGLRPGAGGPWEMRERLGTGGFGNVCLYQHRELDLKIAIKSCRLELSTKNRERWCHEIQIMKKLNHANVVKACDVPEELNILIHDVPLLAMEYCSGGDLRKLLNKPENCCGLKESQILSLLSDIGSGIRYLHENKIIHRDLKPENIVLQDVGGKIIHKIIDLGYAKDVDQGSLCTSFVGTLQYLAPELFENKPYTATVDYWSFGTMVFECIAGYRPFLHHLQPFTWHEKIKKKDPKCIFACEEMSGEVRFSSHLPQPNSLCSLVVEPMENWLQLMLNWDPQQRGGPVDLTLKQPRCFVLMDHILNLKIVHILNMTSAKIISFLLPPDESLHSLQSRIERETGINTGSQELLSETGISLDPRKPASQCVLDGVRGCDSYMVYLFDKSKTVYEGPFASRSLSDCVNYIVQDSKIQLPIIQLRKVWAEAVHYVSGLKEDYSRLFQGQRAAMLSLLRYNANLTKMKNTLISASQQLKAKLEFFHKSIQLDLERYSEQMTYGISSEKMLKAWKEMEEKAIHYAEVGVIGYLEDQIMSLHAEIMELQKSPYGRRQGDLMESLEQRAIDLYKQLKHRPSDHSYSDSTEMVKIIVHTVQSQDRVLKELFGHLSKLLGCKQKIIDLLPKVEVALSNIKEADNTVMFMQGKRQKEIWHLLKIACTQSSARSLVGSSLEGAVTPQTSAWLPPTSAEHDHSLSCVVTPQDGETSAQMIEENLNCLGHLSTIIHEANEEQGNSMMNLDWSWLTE

[7] = molecular target: T2, Inhibitor of nuclear factor kappa-B kinase subunit alpha (Homo sapiens); conditions: at 1 µM
[8] = molecular target: T3, Inhibitor of nuclear factor kappa-B kinase subunit beta (Homo sapiens) (UniProt O14920); conditions: at 0.1 µM
T3 sequence (whole entry): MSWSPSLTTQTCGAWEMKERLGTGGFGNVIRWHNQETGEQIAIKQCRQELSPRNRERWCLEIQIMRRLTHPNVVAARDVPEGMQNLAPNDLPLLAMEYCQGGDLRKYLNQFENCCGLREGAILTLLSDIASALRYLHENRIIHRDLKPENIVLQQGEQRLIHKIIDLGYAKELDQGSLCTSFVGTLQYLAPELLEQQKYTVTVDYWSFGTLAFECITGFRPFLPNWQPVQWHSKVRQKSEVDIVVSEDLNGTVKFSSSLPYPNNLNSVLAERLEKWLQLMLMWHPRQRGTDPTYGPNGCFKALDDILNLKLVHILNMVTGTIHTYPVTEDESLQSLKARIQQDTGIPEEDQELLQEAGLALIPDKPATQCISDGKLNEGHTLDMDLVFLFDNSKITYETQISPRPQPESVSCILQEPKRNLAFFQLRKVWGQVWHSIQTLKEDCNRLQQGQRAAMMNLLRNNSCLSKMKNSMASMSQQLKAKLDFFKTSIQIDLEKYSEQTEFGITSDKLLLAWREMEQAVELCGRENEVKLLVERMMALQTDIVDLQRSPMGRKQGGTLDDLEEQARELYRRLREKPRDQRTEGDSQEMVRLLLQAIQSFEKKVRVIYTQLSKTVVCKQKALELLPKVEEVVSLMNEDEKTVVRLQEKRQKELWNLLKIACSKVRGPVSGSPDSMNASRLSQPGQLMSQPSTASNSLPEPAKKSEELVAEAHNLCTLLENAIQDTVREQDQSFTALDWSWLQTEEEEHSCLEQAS

[9] = molecular target: T3, Inhibitor of nuclear factor kappa-B kinase subunit beta (Homo sapiens); conditions: at 1 µM
[10] = molecular target: T4, Inhibitor of nuclear factor kappa-B kinase subunit epsilon (Homo sapiens) (UniProt Q14164); conditions: at 0.1 µM
T4 sequence (whole entry): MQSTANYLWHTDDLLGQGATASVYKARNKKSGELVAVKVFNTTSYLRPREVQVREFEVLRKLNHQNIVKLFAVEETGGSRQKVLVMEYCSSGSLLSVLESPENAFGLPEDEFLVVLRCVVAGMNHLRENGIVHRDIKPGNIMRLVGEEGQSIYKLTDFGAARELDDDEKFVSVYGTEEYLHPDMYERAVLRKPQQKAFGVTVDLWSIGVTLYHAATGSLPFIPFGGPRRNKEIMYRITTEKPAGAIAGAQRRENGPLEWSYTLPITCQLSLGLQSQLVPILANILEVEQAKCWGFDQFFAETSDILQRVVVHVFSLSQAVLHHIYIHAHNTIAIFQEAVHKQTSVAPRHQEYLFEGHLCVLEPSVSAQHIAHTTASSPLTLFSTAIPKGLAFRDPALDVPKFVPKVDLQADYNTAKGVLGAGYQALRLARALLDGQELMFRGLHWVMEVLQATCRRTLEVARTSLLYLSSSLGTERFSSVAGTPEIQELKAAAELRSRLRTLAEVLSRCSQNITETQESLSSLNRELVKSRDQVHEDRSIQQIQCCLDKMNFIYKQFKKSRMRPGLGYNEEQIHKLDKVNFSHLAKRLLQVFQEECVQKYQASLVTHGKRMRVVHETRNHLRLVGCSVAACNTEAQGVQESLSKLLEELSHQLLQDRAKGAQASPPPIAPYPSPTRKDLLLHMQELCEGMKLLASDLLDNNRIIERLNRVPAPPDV

[11] = molecular target: T4, Inhibitor of nuclear factor kappa-B kinase subunit epsilon (Homo sapiens); conditions: at 1 µM
[12] = molecular target: T5, Serine/threonine-protein kinase Nek1 (Homo sapiens) (UniProt Q96PY6); conditions: at 0.1 µM
T5 sequence (whole entry): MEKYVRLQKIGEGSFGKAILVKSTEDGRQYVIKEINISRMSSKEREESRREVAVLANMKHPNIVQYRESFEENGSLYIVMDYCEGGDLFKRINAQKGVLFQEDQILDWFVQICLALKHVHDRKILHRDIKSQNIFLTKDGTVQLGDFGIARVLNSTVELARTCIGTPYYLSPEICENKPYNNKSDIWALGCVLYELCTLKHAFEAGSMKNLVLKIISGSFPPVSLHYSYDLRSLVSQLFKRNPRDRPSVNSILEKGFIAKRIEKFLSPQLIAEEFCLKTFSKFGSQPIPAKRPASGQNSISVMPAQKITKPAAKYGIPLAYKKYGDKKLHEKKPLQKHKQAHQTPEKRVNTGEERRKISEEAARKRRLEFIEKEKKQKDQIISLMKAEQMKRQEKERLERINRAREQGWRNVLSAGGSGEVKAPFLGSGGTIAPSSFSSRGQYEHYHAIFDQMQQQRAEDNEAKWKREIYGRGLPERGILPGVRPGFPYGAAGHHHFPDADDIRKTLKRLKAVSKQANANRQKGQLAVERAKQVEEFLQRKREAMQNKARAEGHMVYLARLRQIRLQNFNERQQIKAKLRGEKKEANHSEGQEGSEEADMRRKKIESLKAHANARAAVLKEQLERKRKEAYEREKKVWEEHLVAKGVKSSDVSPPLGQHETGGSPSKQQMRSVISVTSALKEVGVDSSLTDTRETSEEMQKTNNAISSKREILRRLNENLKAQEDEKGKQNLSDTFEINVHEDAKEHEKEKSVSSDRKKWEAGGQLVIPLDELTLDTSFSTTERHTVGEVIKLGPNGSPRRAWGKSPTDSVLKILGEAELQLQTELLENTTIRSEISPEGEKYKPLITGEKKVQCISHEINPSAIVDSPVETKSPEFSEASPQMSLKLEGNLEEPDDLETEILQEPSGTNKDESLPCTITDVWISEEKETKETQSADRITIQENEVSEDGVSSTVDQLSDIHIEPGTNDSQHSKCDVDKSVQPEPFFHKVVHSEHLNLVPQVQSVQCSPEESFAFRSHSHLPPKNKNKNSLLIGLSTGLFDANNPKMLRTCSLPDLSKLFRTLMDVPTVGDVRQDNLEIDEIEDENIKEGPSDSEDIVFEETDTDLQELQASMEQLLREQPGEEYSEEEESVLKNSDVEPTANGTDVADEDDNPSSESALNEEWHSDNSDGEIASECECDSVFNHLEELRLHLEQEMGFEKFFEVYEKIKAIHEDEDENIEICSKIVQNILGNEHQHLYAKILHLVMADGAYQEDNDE

[13] = molecular target: T5, Serine/threonine-protein kinase Nek1 (Homo sapiens); conditions: at 1 µM
[14] = molecular target: T6, Serine/threonine-protein kinase Nek2 (Homo sapiens) (UniProt P51955); conditions: at 0.1 µM
T6 sequence (whole entry): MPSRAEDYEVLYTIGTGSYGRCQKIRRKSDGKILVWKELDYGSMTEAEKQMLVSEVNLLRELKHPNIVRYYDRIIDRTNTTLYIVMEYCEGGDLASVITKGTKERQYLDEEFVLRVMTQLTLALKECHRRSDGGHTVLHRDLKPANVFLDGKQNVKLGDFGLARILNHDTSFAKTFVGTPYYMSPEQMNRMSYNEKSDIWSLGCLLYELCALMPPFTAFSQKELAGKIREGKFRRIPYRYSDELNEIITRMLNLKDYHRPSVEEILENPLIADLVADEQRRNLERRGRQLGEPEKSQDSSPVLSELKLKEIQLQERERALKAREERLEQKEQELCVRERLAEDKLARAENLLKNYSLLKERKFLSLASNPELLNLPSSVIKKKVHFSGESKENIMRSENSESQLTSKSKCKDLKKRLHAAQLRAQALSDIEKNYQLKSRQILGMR

[15] = molecular target: T6, Serine/threonine-protein kinase Nek2 (Homo sapiens); conditions: at 1 µM
[16] = molecular target: Serine/threonine-protein kinase Nek6 (Homo sapiens) (UniProt Q9HC98); conditions: at 0.1 µM
Sequence of Serine/threonine-protein kinase Nek6 (Homo sapiens) (Q9HC98 whole entry): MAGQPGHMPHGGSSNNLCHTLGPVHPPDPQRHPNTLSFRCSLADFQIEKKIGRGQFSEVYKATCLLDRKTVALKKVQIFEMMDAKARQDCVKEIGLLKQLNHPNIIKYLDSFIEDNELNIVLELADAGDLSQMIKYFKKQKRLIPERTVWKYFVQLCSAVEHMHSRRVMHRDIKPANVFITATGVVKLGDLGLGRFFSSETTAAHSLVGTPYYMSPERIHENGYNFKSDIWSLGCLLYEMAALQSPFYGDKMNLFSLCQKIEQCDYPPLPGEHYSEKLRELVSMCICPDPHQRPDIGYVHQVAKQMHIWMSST

[17] = molecular target: Serine/threonine-protein kinase Nek6 (Homo sapiens) (UniProt Q9HC98); conditions: at 1 µM
[18] = molecular target: Serine/threonine-protein kinase Nek7 (Homo sapiens) (UniProt Q8TDX7); conditions: at 0.1 µM
Sequence of Serine/threonine-protein kinase Nek7 (Homo sapiens) (Q8TDX7 whole entry, looked up): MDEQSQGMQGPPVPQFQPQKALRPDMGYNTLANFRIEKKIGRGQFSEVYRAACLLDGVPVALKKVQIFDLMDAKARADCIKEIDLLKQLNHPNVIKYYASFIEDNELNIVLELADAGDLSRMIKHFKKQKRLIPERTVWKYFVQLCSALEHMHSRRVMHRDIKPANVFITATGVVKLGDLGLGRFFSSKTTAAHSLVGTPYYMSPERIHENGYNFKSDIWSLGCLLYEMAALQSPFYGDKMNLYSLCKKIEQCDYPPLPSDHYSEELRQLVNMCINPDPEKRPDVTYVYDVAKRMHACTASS

[19] = molecular target: Serine/threonine-protein kinase Nek7 (Homo sapiens) (UniProt Q8TDX7); conditions: at 1 µM
[20] = molecular target: T7, Serine/threonine-protein kinase Nek9 (Homo sapiens) (UniProt Q8TD19); conditions: at 0.1 µM;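 further: reported value is the mean percent inhibition of NEK9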
T7 sequence (whole entry): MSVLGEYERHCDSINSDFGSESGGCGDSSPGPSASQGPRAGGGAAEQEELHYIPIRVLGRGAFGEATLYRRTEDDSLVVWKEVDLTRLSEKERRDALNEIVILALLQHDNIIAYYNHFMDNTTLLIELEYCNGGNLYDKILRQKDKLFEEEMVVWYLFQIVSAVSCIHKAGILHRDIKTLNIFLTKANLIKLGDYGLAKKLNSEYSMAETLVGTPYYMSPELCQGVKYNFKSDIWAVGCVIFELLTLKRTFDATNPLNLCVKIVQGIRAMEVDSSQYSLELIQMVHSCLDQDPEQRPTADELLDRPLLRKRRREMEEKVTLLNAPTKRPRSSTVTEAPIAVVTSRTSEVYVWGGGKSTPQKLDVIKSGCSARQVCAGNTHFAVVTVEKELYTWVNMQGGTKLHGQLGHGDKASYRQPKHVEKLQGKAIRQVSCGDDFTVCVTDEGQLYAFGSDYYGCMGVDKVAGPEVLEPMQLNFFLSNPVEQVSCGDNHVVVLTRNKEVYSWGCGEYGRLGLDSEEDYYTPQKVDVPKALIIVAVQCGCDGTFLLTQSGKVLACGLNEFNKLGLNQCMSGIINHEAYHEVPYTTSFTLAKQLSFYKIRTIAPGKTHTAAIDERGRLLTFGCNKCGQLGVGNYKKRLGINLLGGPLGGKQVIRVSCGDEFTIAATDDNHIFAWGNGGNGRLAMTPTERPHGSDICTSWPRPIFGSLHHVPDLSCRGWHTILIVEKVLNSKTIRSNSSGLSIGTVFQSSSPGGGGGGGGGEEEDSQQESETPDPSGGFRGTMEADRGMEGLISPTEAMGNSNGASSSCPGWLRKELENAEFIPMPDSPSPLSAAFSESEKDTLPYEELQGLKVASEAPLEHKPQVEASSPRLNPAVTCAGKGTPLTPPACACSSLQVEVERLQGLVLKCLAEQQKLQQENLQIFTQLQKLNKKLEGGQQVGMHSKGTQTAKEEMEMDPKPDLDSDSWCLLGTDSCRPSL

Sequence of Sphingosine kinase 1 (Homo sapiens) (Q9NYA1 whole entry): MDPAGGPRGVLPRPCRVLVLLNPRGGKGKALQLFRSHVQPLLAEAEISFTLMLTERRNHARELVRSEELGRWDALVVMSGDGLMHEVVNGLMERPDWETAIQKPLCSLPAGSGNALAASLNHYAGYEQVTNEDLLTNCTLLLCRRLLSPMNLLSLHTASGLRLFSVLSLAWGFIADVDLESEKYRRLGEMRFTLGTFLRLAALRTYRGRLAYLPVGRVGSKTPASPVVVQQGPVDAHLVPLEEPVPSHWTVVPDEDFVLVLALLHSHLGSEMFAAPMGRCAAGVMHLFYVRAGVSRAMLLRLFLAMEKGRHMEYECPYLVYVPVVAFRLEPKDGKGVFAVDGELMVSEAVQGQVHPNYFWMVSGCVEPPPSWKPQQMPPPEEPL

Compound	inhibition [1]	inhibition [2]	inhibition [3]	inhibition [4]	inhibition [5]	inhibition [6]	inhibition [7]	inhibition [8]	inhibition [9]	inhibition [10]	inhibition [11]	inhibition [12]	inhibition [13]	inhibition [14]	inhibition [15]	inhibition [16]	inhibition [17]	inhibition [18]	inhibition [19]	inhibition [20]
O=C(Nc1n[nH]c2cc(-c3cc(F)ccc3F)ccc12)C1CC1	-2.44%	2.23%	0.13%	2.27%	2.39%	8.06%	7.87%	4.95%	5.11%	4.29%	6.78%	1.23%	0.65%	3.53%	2.03%	1.92%	-0.92%	6.28%	3.5%	11.6%
CNC(=O)c1cncc(/C=C/c2c(C)cccc2C)c1	-1.57%	0.8%	2.92%	1.93%	5.37%	2.95%	-0.54%	1.19%	-0.96%	0.37%	0.54%	-0.56%	2.88%	0.66%	-0.77%	1.65%	0.01%	-1.37%	0.6%	-0.53%

Reference: ChEMBL document CHEMBL1961873, “Compounds: GSK PKIS; Assays: Nanosyn kinase panel” (2012)
